Screen size: about 2,100 compounds; about 650 (31%) were called active. Not shown: some 16% with an inconclusive outcome. Calls come from the whole dose curve; as a rule, active = well fitted inhibition curve with a large enough effect; inconclusive = small, poorly fitted or top-dose-only effect; inactive = flat fitted curve, though single readings scatter. This is one part of the list. Where a call stands in place of a potency, no number is given.
Assay: qHTS for inhibitors of Vif-A3G interactions: Cherry picks; note: nearly all actives have a fitted effect of over 80% in size
Conditions: HeLa A3G-eYFP + Vif (tagged APOBEC3G with the HIV-1 protein that degrades it), 24 h; Potency: eYFP fluorescence increase; series mostly up to 36.9 µM
Summary of the method: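 HeLa cells stably expressing A3G-eYFP and Vif, cultured overnight then exposed to compounds at several concentrations for 24 hours at 37 C, 5% CO2; cellular yellow fluorescence (488 nm ex, 500-530 nm em) imaged on Acumen, MG132 positive control.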
In the case of `COc1ccc(NC(=O)c2cc(-c3ccccc3OC)on2)cc1`, the Potency is reported as “inactive”. With `Nc1c(C(=O)Nc2ccc(F)cc2)sc2nc(-c3cccs3)cc(C(F)(F)F)c12` the Potency was 1.84 µM (active). For `COc1ccc(C(=O)NC(=S)NCc2cccnc2)cc1Cl`, the Potency was “inactive”. With `CCCNC(=O)c1ccccc1NC(=O)c1ccc2c(c1)NC(=O)C(C)S2` (stereo unspecified) the Potency was “inactive”. With `Cc1ccc(O)c(Nc2c3ccccc3nc3ccccc23)c1` the Potency was “inactive”. For `CC[n+]1cc(C)ccc1/C=C/c1ccc(N(C)C)cc1`, the Potency was 14 µM (active). For `COc1cc(/C=C2\SC(=Nc3cccnc3)NC2=O)cc(OC)c1OC`, the Potency was “inactive”. For `CN(C)S(=O)(=O)c1ccc(N2CCCC2)c(C(=O)N2CCN(S(=O)(=O)c3ccc(F)c(F)c3)CC2)c1`, the Potency was “inactive”. For `COc1ccc(C(=O)C[n+]2cc(Br)cc3ccccc32)cc1`, the Potency was 20.6 µM (active). For `COc1ccc(NC(=O)c2ccc(NC(=O)C(C)C)cc2)c([N+](=O)[O-])c1`, the Potency was 10.3 µM (active). With `Cc1sc2nc(CSCC(=O)Nc3ccccc3C#N)[nH]c(=O)c2c1C` the Potency was “inactive”. For `Cc1ccc(Cn2c(SCc3ccc(C(=O)NC4CCCC4)cc3)nc3ccncc32)cc1`, the Potency was “inactive”. In the case of `CCOc1cc(/C=C(\C#N)c2nc(-c3cccs3)c(NC(C)=O)s2)ccc1O`, the Potency is reported as 23.1 µM (active). For `O=S(=O)(Nc1nc2ccccc2nc1N1CCN(c2ccccn2)CC1)c1ccc(Cl)cc1`, the Potency was 23.1 µM (active). With `CC(=O)c1cc2c(cc1NS(=O)(=O)c1ccc(C)cc1)OCCO2` the Potency was “inactive”. With `Nc1nonc1-c1nc2ccccc2n1CC(=O)Nc1cccc(C(F)(F)F)c1` the Potency was 25.9 µM (active). In the case of `CC1C/C(=N\NC(N)=S)c2cc(Cl)ccc2S1` (stereo unspecified), the Potency is reported as “inactive”. For `O=C(CSc1n[nH]c(-c2ccccn2)n1)Nc1ccc(Cl)cc1`, the Potency was “inactive”. For `COc1ccc(-c2nnc(SCC(=O)NCc3ccccc3)nc2-c2ccc(OC)c(OC)c2)cc1OC`, the Potency was “inactive”. For `Cc1c(C(=O)OC2CCCCC2)[nH]c2c1C(=O)CC(c1ccccc1Cl)C2` (stereo unspecified), the Potency was “inactive”. For `CC(NC(=S)Nc1cccc(C(F)(F)F)c1)C(C)(C)C` (stereo unspecified), the Potency was “inactive”. In the case of `CCCOc1ccc2cc(C(=O)NCc3ccccc3)c(=O)oc2c1`, the Potency is reported as “inactive”. With `Cc1nc2c3cc(F)ccc3n(Cc3ccccc3)c2s1` the Potency was “inactive”. For `Nc1ccc2nc(-c3ccccc3)c(-c3ccccc3)nc2c1`, the Potency was “inactive”. In the case of `CCOC(=O)Cc1csc(NC(=O)c2sc3nc4c(C)cc(C)cc4cc3c2N)n1`, the Potency is reported as 20.6 µM (active). With `Cc1cc(C)cc(NC(=O)/C=C/c2ccc([N+](=O)[O-])s2)c1` the Potency was 23.1 µM (active). With `O=C1CC(c2cc(F)ccc2F)c2cc3c(cc2N1)CCC3` (stereo unspecified) the Potency was “inactive”. In the case of `CC(=O)c1sc2nc(-c3cccs3)cc(C(F)(F)F)c2c1N`, the Potency is reported as 7.31 µM (active). In the case of `CCC1CC=CC2C1C(=O)N(Cc1ccccc1)C2c1ccoc1` (stereo unspecified), the Potency is reported as “inactive”. For `COc1ccc(C(=O)c2ccc(OC)c(OC)c2OC)cc1`, the Potency was “inactive”. In the case of `Cn1c(-c2ccccc2)cc2c3no[n+]([O-])c3ccc21`, the Potency is reported as “inactive”. For `C[C@]12CCC[C@H](O1)c1c(cc3c(c1O)C(=O)c1c(O)cc(O)cc1C3=O)O2`, the Potency was 13 µM (active). For `Cc1ccc(CNC(=O)Cc2ccc(-n3cccc3)cc2)cc1`, the Potency was “inactive”. For `CN1CCc2c(sc3c2C(=O)NC(c2ccc(-c4ccc(Cl)cc4)o2)N3)C1` (stereo unspecified), the Potency was 11.6 µM (active). In the case of `C[C@H]1CN([C@@H](C)CO)C(=O)Cc2cc(NC(=O)CCC(F)(F)F)ccc2O[C@H]1CN(C)S(=O)(=O)c1ccc(F)cc1`, the Potency is reported as “inactive”. With `CCN(CC)c1ccc2c(cc1=O)[C@@H](NC)CCc1cc(OC)c(OC)c(OC)c1-2` the Potency was “inactive”. For `CC(=O)Nc1cccc(-c2ccnc3c2CC(C)(C(=O)NCc2cccs2)O3)c1` (stereo unspecified), the Potency was “inactive”. With `Cc1c(C(=O)C(=O)N2CC=C(c3ccccc3)CC2)c2ccccc2n1C` the Potency was “inactive”. In the case of `CCNC(=S)N/N=C(\C)c1ccc(N2CCOCC2)cc1`, the Potency is reported as “inactive”. In the case of `Cc1csc(NC(=O)CCC(=O)N(CC(=O)NC2CCCC2)Cc2ccccc2)n1`, the Potency is reported as “inactive”. With `N#Cc1c(-c2ccccc2F)cc(C2CC2)nc1SCC(=O)c1cccs1` the Potency was 17.7 µM (active). With `O=C1C=CC(O)(c2cc(=O)c3c(O)cc(O)cc3o2)C=C1` the Potency was “inactive”. For `CSc1nsc(/C=C/Nc2ccc(O)cc2C)c1C#N`, the Potency was 20.6 µM (active). In the case of `CC(=O)c1cccc(NC(=O)/C=C/c2ccc([N+](=O)[O-])s2)c1`, the Potency is reported as 8.2 µM (active). With `COc1ccc(N/C=C/C(=O)c2sc(-c3ccccc3)nc2C)cc1` the Potency was “inactive”. With `NC(=O)c1ccc(NC(=O)C#Cc2ccccc2)cc1` the Potency was “inactive”. With `CCOC(=O)c1sc2cc([N+](=O)[O-])cc(SCC(C)C)c2c1N` the Potency was 2.91 µM (active). In the case of `Cc1ccc(-c2nc3ncccc3o2)cc1NC(=O)c1ccc([N+](=O)[O-])o1`, the Potency is reported as “inactive”. In the case of `c1ccc(N=NC2=NN(c3ccccc3)CS2)cc1`, the Potency is reported as “inactive”. With `Cc1[nH]c2ccccc2c1/C=N/NC(=O)c1cc(-c2ccncc2)nc2ccccc12` the Potency was “inactive”. In the case of `COc1ccc(/C=C/C(=O)c2ccc([N+](=O)[O-])o2)cc1`, the Potency is reported as “inactive”. For `CSc1nc2ccccc2cc1/C=C(\C#N)c1ccccc1`, the Potency was “inactive”. For `COc1ccc2nc(SCC(C)=O)c(C#N)cc2c1`, the Potency was 3.26 µM (active). With `Cc1ccc2c(c1)Oc1ccc(NC(=O)CCl)cc1C(=O)N2` the Potency was “inactive”. For `O=C(N/N=C/c1ccc([N+](=O)[O-])o1)c1sc2ccccc2c1Cl`, the Potency was 18.4 µM (active). In the case of `CN(C)c1ccc(/C=C/c2ccnc3ccccc23)cc1C=O`, the Potency is reported as “inactive”. In the case of `Cc1cccc2[nH]cc(/C=C3/C=Nc4ccccc43)c12`, the Potency is reported as 18.4 µM (active). For `O=[N+]([O-])c1ccc(N2CCN(Cc3ccccc3)CC2)c2c1no[n+]2[O-]`, the Potency was 15.8 µM (active). With `CC1(C)COC(Cn2c3ccccc3c3ccccc32)O1` (stereo unspecified) the Potency was “inactive”. For `COc1cc(C(=O)Nc2ccc(C)cc2)c2ccccc2n1`, the Potency was “inactive”. With `CC1CC(C)(C)Nc2ccc(OC(=O)c3ccco3)cc21` (stereo unspecified) the Potency was 20.6 µM (active). In the case of `NC(=O)c1cccc(-c2ccnc3c2CC(C(=O)NCc2ccco2)O3)c1` (stereo unspecified), the Potency is reported as “inactive”. With `COc1cc2nc(SCC(=O)NCc3ccco3)n(Cc3ccc(Cl)cc3)c(=O)c2cc1OC` the Potency was 5.8 µM (active). For `O=C(N/N=C/c1c[nH]c2ccccc12)C1COc2ccccc2O1` (stereo unspecified), the Potency was “inactive”. For `S=C(NC1CCCCC1)N(CCc1ccccc1)CCc1ccccc1`, the Potency was “inactive”. For `CCCC(=O)NC(c1ccc(OC)cc1)c1ccc2cccnc2c1O` (stereo unspecified), the Potency was “inactive”.
Potency is the fitted concentration of half-maximal effect.
